Fam108B inh: blocks mouse Fam108B hydrolase in RBBP9 counter-screen; 0.33% of 300,000 active; inhibition, % at 9.51 µM; AID 1947; recombinant Fam108B, FP-Rh probe fluorescence polarization;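 active = inhibition above the screen mean inhibition plus 3 SD, computed separately per campaign, cut at about 18% in these data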;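 note: inhibitors lower polarization as less probe binds the enzyme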
PAFAH1B3 FP inh: inhibitors of human PAFAH1B3 | Q15102 | inhibition, % at 3.39 µM | AID 492972 | recombinant PAFAH1B3, FP-rhodamine probe, fluorescence polarization | 0.28% of 340,000 active;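 active = inhibition above the screen-wide average of all tested compounds plus 3 SD, cut at about 25% in these data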
pPAFAH inh: inhibitors of human plasma PAF acetylhydrolase (pPAFAH); Q13093; inhibition, % at 3.39 µM; recombinant pPAFAH, FP-rhodamine probe fluorescence polarization; 1.5% of 330,000 active;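 active = inhibition above the mean inhibition across the screen plus 3 SD, cut at about 25% in these data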;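 note: inhibitors block binding of the rhodamine activity-based probe so polarization drops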
Target sequence (Q13093 whole entry, looked up): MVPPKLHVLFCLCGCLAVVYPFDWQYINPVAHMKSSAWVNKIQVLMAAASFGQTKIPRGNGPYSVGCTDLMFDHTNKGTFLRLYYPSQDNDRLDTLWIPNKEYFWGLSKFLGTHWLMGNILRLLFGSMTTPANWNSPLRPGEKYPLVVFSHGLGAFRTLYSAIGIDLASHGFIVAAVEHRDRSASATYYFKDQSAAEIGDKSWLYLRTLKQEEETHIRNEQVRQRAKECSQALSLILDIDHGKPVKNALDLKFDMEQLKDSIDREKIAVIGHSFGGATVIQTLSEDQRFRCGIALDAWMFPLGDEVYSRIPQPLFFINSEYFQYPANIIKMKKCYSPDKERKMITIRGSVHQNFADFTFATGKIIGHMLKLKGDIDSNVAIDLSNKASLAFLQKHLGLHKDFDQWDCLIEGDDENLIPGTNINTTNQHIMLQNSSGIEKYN
PAFAH1B2 FP inh: blocks human PAF acetylhydrolase 1b catalytic subunit 2. AID 492953. recombinant PAFAH1B2, FP-rhodamine activity probe, fluorescence polarization. inhibition, % at 3.39 µM. 1.2% of 340,000 active;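 active = inhibition above the mean of all tested compounds plus 3 SD, cut at about 24% in these data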
Target sequence (P68402 whole entry, looked up): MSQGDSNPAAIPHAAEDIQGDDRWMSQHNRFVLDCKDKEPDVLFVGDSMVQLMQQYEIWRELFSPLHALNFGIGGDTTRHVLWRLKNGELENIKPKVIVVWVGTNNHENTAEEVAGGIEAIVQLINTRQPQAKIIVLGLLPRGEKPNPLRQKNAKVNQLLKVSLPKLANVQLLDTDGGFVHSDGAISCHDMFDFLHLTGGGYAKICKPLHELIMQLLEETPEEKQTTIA
PAFAH2 inh: inhibitors of human PAFAH2. inhibition, % at 3.39 µM. 0.99% of 340,000 active. recombinant PAFAH2, FP-rhodamine activity probe, fluorescence polarization;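 active = inhibition above the mean over all tested compounds plus 3 SD, cut at about 30% in these data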;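 note: inhibitors block probe labeling of enzyme so polarization drops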
PME-1 primary: blocks human protein phosphatase methylesterase 1; Q9Y570; recombinant PME-1, FP-Rh probe fluorescence polarization; inhibition, % at 5.9 µM; 0.53% of 320,000 active; AID 2130;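 active = inhibition above the campaign mean of all compounds plus 3 SD, cut at about 26% in these data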;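 note: competitive labeling of PME-1 active site by serine hydrolase directed probe; inhibitors block probe labeling so polarization falls and inhibition rises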
pPAFAH FP conf: confirmation of human plasma PAF acetylhydrolase (pPAFAH) inhibitors | shares compounds with pPAFAH inh | recombinant pPAFAH, FP-Rh probe fluorescence polarization | inhibition, % at 3.39 µM | 72% of 2,300 active | AID 463230;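 active = mean inhibition of the triplicate above the hit cutoff set for the earlier primary screen, cut at about 25% in these data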
Of the large screens only hits and unclear results are named; the others gave an inactive call (follow-up assays come after a bar, where shown). This is a sample that favours compounds with a hit; in the whole collection about 2.9% have one here.

Cc1cccc(N=C2NC(=O)/C(=C/C=C/c3ccco3)S2)c1	PAFAH1B3 FP inh 27.0, pPAFAH inh 49.6, PAFAH2 inh 32.1 | pPAFAH FP conf 24.6
COc1ccc(S(=O)(=O)Nc2ccc(F)cc2)cc1N(C)S(=O)(=O)c1ccc(Cl)cc1	pPAFAH inh 38 | pPAFAH FP conf 35
COCc1cc(=O)n2[nH]c(-c3ccsc3-n3c(C)ccc3C)cc2n1	pPAFAH inh 46.4, PAFAH2 inh 54.4 | pPAFAH FP conf inactive
N=C1SC(c2ccccc2)C(=O)N1c1ncc(Cc2ccccc2)s1 (stereo not given)	pPAFAH inh 39.0, PAFAH1B2 FP inh 34.3 | pPAFAH FP conf 44.2
CC1=C(OC(=O)c2ccccc2)C(C)(C)C(c2ccccc2)OC1=O (stereo not given)	none
Cc1ccc(-c2nc(N)n(C(=O)c3cccs3)n2)cc1	none
O=C(CCCN1C(=O)/C(=C/c2ccco2)SC1=S)Nc1cccc(C(=O)O)c1	pPAFAH inh 50.2 | pPAFAH FP conf inactive
CCOC(=O)c1cc(-c2ccc(/C=C3/C(=O)NC(=O)C(C#N)=C3C)o2)ccc1Cl	pPAFAH inh 45.7 | pPAFAH FP conf 47.5
O=C(CSc1ncccc1C(=O)O)NC1CCCCC1	none
O=C(CN1C(=O)/C(=C/c2ccco2)SC1=S)Nc1ccc(C(=O)O)c(O)c1	pPAFAH inh 41.0 | pPAFAH FP conf inactive
CC(=O)Nc1ccc2c(O)cc(S(=O)(=O)O)cc2c1	none (no result: Fam108B inh, pPAFAH inh, PME-1 primary)
Cc1ccccc1NS(=O)(=O)c1ccc(-c2ccc(=O)[nH]n2)o1	none
O=S(=O)(Nc1ccc(Cl)cc1)c1ccc(N2CCOCC2)c(NC(=S)NCCN2CCOCC2)c1	pPAFAH inh 58.0 | pPAFAH FP conf 58.8
COc1ccc(N(CC(=O)Nc2cc(C)ccc2OC)S(=O)(=O)c2c(C)noc2C)cc1	pPAFAH inh 44.7 | pPAFAH FP conf inactive
O=C(O)CN1C(=O)/C(=C\c2cc(Br)ccc2OCc2ccccc2Cl)SC1=S	pPAFAH inh 45 | pPAFAH FP conf 75
CC(=O)N1CCc2cc(S(=O)(=O)NC(CC(C)C)C(=O)Nc3cc(C)ccn3)ccc21 (stereo not given)	none
COc1ccc(C(=O)NC2CC2)cc1OC1CCN(C(C)CSC)CC1 (stereo not given)	none
COc1ccc(N=C2SC(C(=O)N3CCN(c4ccc([N+](=O)[O-])cc4)CC3)CC(=O)N2C)cc1 (stereo not given)	none
O=C(O)/C(CC(=O)c1ccc(Cl)cc1)=N/Nc1ccc([N+](=O)[O-])cc1[N+](=O)[O-]	pPAFAH inh 35.2, PME-1 primary 26.5 | pPAFAH FP conf 71.5
O=C(N/N=C\c1c(O)ccc2ccccc12)c1cncc(Br)c1	pPAFAH inh 41.3 | pPAFAH FP conf 57.8
Cc1nc(N)c2c(Cc3cccc4ccccc34)nn(C(C)(C)C)c2n1	none
Cc1cccc(CC(=O)Nc2cccnc2)c1	none
Cc1cccc(N/N=C/c2ccc(O)c(O)c2O)c1	pPAFAH inh 45 | pPAFAH FP conf 44
O=C1NC(=S)S/C1=C\c1ccc(SCc2ccccc2)o1	pPAFAH inh 40, PAFAH1B2 FP inh 71 | pPAFAH FP conf 58
COc1ccccc1CN1CC(C(=O)NCCN(C)CCc2ccccc2)CCC1=O (stereo not given)	none
S=C(Nc1ccc(Cl)cc1)Nc1ccc2c(c1)OCCO2	none (no result: Fam108B inh, pPAFAH inh, PME-1 primary)
O=C1NC(=S)S/C1=C\c1ccc(SCc2ccco2)o1	pPAFAH inh 69 | pPAFAH FP conf 55
CC(=O)NC(=O)COC(=O)c1ccc2ncsc2c1	none
COc1ccc(-c2csc(Nc3ccc(S(=O)(=O)Nc4cc(C)on4)cc3)n2)cc1C	pPAFAH inh 39.9, PAFAH2 inh 37.3 | pPAFAH FP conf 61.5
CCC(NC(=O)Cc1c(C)c2c(cc(C)c3c(C)c(C)oc32)oc1=O)C(=O)O (stereo not given)	none (no result: Fam108B inh, pPAFAH inh, PME-1 primary)
O=C(Nn1cnnc1)c1ccc(F)cc1	none
C=CCn1c(SCC(=O)Nc2cc(C)on2)nnc1-c1ccccc1OC	none (no result: Fam108B inh, PME-1 primary)
O=C(COC(=O)CNC(=O)C1CCCCC1)Nc1ccccc1OC(F)F	none (no result: Fam108B inh, PME-1 primary)
CCc1cc(CNC(=O)CC2C(=O)NCCN2Cc2ccc(-c3ccccc3)cc2)on1 (stereo not given)	none
COc1cc2[nH]c3c(N4CCN(c5ccccn5)CC4)ncnc3c2cc1OC	pPAFAH inh 69.8 | pPAFAH FP conf 57.6
O=C(CCc1ccccc1)NNC(=O)COc1ccccc1	none
C/C(CCC(=O)O)=N/Nc1ccc([N+](=O)[O-])cc1[N+](=O)[O-]	none
CN(C)c1ccc(O)c2c1CC1CC3[C@@H](N(C)C)C(=O)C(C(N)=O)=C(O)[C@]3(O)C(=O)C1=C2O (stereo not given in full)	PAFAH1B3 FP inh 29.4, pPAFAH inh 53.4, PAFAH2 inh 33.0 | pPAFAH FP conf inactive
CCC1=NN2C(=N)/C(=C\c3ccc(SCc4ccco4)o3)C(=O)N=C2S1	none
COc1ccc(OC)c(C2C(C#N)=C(N)Oc3cc(N)ccc32)c1 (stereo not given)	pPAFAH inh 36 | pPAFAH FP conf inactive
Cc1nc2cc(-c3ccsc3-n3c(C)ccc3C)[nH]n2c(=O)c1Cl	pPAFAH inh 54.6, PAFAH2 inh 84.2 | pPAFAH FP conf 47.4
O=C(N/N=C/c1ccc(O)c(O)c1O)/C(=C/c1ccc([N+](=O)[O-])cc1)NC(=O)c1ccccc1	pPAFAH inh 37.7 | pPAFAH FP conf 46.9
Cc1cc(O)c(Oc2cc(C)cc(O)c2O)c(O)c1	pPAFAH inh 39 | pPAFAH FP conf inactive
CN(c1ccc(OCC(=O)NC2CCC(O)CC2)cc1)S(=O)(=O)c1ccc(Cl)cc1 (stereo not given)	pPAFAH inh 36.9 (no result: Fam108B inh, PME-1 primary) | pPAFAH FP conf inactive
COc1ccc(CCNC(=O)c2ccc(NC3=NC4CS(=O)(=O)CC4S3)cc2)cc1OC (stereo not given)	none
O=C(CN1C(=O)CSC1=O)NCc1ccccc1	pPAFAH inh 78.4 | pPAFAH FP conf inactive
Cc1ccsc1CN(C)C(=O)C1CCC(=O)N(CCc2cccc(F)c2)C1 (stereo not given)	none
CC(=O)Nc1ccc(NC(=O)CC23CC4CC(CC(C4)C2)C3)cc1	none
CCOc1cc(C2Nc3ccccc3C(=O)N2c2ccccc2)ccc1O (stereo not given)	none
CCc1c(C)nc2ncnn2c1N1CCCC(C(=O)NCc2ccco2)C1 (stereo not given)	pPAFAH inh 57.3 | pPAFAH FP conf inactive
CCCNC(=O)CSc1ccc(S(=O)(=O)N2CCCC2)cn1	none (no result: Fam108B inh)
Cc1ccc(CNC(=O)c2ccc(N3CCC4(CC3)CC(c3cccc(Br)c3)=NO4)c(NC(=O)c3ccco3)c2)cc1	none
Cc1ccccc1-n1c(SCC(=O)N2CCOCC2)nc(O)cc1=O	pPAFAH inh 38.6 | pPAFAH FP conf inactive
CC(C)=CCc1c(O)c(CC=C(C)C)c2c(c1O)-c1cc(O)c(O)cc1CC2	pPAFAH inh 76.4 (no result: PAFAH1B3 FP inh, PAFAH1B2 FP inh, PAFAH2 inh) | pPAFAH FP conf 56.2
COc1ccc2nc3oc(C(=O)N4CCCCC4)cc3cc2c1	none
CCOC(=O)c1c(C)[nH]c(C(=O)OCC(=O)NC(C)(C)C)c1C	none
COC(=O)c1ccc(NC(=O)c2ccccc2CC[N+](=O)[O-])cc1	none
